Assay results as given in PubChem BioAssay (NCATS).
Inconclusive results are not listed. Activity calls are given as the source filed them. Calls follow the shape of the dose curve; as a rule, active = well fitted cell-killing curve with a large enough effect; inconclusive = small, poorly fitted or top-dose-only effect, or effect the other way; inactive = no such curve, though single readings can be large or run the other way.

Assay: Quantitative High-Throughput drug screen in 47 multiple myeloma cell lines against the NCATS MIPE library collection: KMS21BM_JCRB cell viability assay (AID 1918974)
Conditions: ATP luminescence, 48 h; viability: at 45.8 µM
From the text: PI: Beverly A. Mock Ph.D.
Laboratory of Cancer Biology and Genetics,
Center for Cancer Research, National Cancer Institute,
National Institute of Health, Bethesda, Maryland
Drug resistance and disease progression are common in multiple myeloma (MM) patients, underscoring the need for new therapeutic combinations. […] We hypothesized that effective combinations would reduce MYC expression and enhance p16 activity. […] These preclinical data identify potentially useful drug combinations for evaluation in drug-resistant MM and reveal potential mechanisms of combined drug sensitivity.
Described herein is the primary MIPE qHTS used to cherrypick compounds. Validated compounds were then further tested for potential synergistic activiy.
[1] Peat TJ, Gaikwad SM, Dubois W, Gyabaah-Kessie N, Zhang S, Gorjifard S, Phyo Z, Andres M, Hughitt VK, Simpson RM, Miller MA, Girvin AT, Taylor A, Williams D, D'Antonio N, Zhang Y, Rajagopalan A, Flietner E, Wilson K, Zhang X, Shinn P, Klumpp-Thomas C, McKnight C, Itkin Z, Chen L, Kazandijian D, Zhang J, Michalowski AM, Simmons JK, Keats J, Thomas CJ, Mock BA. Drug combinations identified by high-throughput screening promote cell cycle transition and upregulate Smad pathways in myeloma. Cancer Lett. 2023 Aug 1;568:216284. doi: 10.1016/j.canlet.2023.216284. Epub 2023 Jun 24. PMID: 37356470; PMCID: PMC10408729.
SEQUENCE No. (e.g., 1, 2, 3, etc.); […] (e.g., Cells, Incubation, Reagent, etc.); VALUE and DESCRIPTION.
1; Cells; 5 uL; white, solid bottom 1536-well Greiner assay plate.
2; Compounds; 23 nL; Kalypsis pin tool (Wako USA) equipped with a 1536-well pin head to transfer to the assay plates.
3; Incubation; 48 hours; 37C incubation.
4; Reagent;5uL; CellTiter Glo (Promega).
5; Detector; 425V; Luminescence; Viewlux PerkinElmer.
NOTES (numbers refer to Sequence numbers above)
1. The cell-based screening methods employed in this study were like those previously published. Briefly, the corresponding myeloma cell lines were screened in 1,536-well plates with 500 cells, 5-uL per well for inhibition of cell viability (assessed by measuring ATP levels with CellTiterGlo).
2. NCATS MIPE 4.0 library of approved and investigational drugs were added using the Kalypsis pin tool. Wells treated with DMSO only for 100% viability and media only wells for 0% viability were used as controls.
3. The assay plates were covered and incubated for 48 hours in a 37C, 5% CO2 incubator with controlled humidity.
4. After 48 hours, CellTilter-GloTM luminescent substrate mix (Promega) reagent was added to the assay plate and plates we incubated for 5 min at room temperature.
5. Signal was measured as median relative luminescence units on a ViewLux (PerkinElmer) multiplate reader.
[1] Heske CM, Davis MI, Baumgart JT, Wilson K, Gormally MV, Chen L, Zhang X, Ceribelli M, Duveau DY, Guha R, Ferrer M, Arnaldez FI, Ji J, Tran HL, Zhang Y, Mendoza A, Helman LJ, Thomas CJ. Matrix Screen Identifies Synergistic Combination of PARP Inhibitors and Nicotinamide Phosphoribosyltransferase (NAMPT) Inhibitors in Ewing Sarcoma. Clin Cancer Res. 2017 Dec 1;23(23):7301-7311. doi: 10.1158/1078-0432.CCR-17-1121. Epub 2017 Sep 12. PMID: 28899971; PMCID: PMC6636827.
Potency is read from the fitted curve at half-maximal effect.

| Compound | viability | Potency |
| --- | --- | --- |
| CCC(=O)O[C@]1(C(=O)CCl)[C@@H](C)C[C@H]2[C@@H]3CCC4=CC(=O)C=C[C@]4(C)[C@@]3(F)[C@@H](O)C[C@@]21C | 101% (inactive) | – |
| O=c1cc(O)c(Cl)c[nH]1 | – | 0.743 µM (active) |
| COC(=O)Nc1nc2ccc(Sc3ccccc3)cc2[nH]1 | – | 0.59 µM (active) |
| CCCc1nc(C)c2c(=O)[nH]c(-c3cc(S(=O)(=O)N4CCN(CC)CC4)ccc3OCC)nn12 | – | 3.72 µM (active) |
| Nc1nc(F)nc2c1ncn2[C@@H]1O[C@H](CO)[C@@H](O)[C@@H]1O | – | 0.059 µM (active) |
| COc1cc(NS(=O)(=O)c2ccc(N)cc2)nc(OC)n1 | 110% (inactive) | – |
| C1CCC(C(CC2CCCCN2)C2CCCCC2)CC1 (stereo not given) | – | 11.8 µM (active) |
| CC(C(=O)O)c1ccc2c(c1)CC(=O)c1ccccc1S2 (stereo not given) | – | 0.264 µM (active) |
| Cc1cc(NS(=O)(=O)c2ccc(N)cc2)no1 | 133% (inactive) | – |
| Cc1nnc(NS(=O)(=O)c2ccc(N)cc2)s1 | – | 0.418 µM (active) |
| Cc1ccc(S(=O)(=O)N[C@@H](Cc2ccccc2)C(=O)CCl)cc1 | – | 14.8 µM (active) |
| Cc1ncc([N+](=O)[O-])n1CCO | 128% (inactive) | – |
| O=C(O)c1ccc(-n2nc(-c3ccccc3O)nc2-c2ccccc2O)cc1 | – | 20.9 µM (active) |
| CC(=O)Oc1ccccc1C(=O)Nc1ncc([N+](=O)[O-])s1 | – | 17.1 µM (active) |
| COc1cc([C@@H]2c3cc4c(cc3[C@H](O)[C@H]3COC(=O)[C@H]23)OCO4)cc(OC)c1OC | 18.6% (inactive) | – |
| CCCCCCNC(=O)n1cc(F)c(=O)[nH]c1=O | – | 0.332 µM (active) |
| CC(C)OC(=O)C(C(=O)OC(C)C)=C1SC=CS1 | 403% (active) | – |
| NC(N)=NC(N)=NCCc1ccccc1 | – | 3.32 µM (active) |
| COc1cc2nc(N3CCCN(C)CC3)nc(NC3CCN(Cc4ccccc4)CC3)c2cc1OC | – | 4.69 µM (active) |
| Cc1noc(NS(=O)(=O)c2ccc(N)cc2)c1C | 120% (inactive) | – |
| NS(=O)(=O)c1cc2c(cc1Cl)NC(C(Cl)Cl)NS2(=O)=O (stereo not given) | 204% (inactive) | – |
| COc1cc2c(Nc3ccc(Br)cc3F)ncnc2cc1OCC1CCN(C)CC1 | 385% (inactive) | – |
| O[C@@H](CNC[C@H](O)[C@H]1CCc2cc(F)ccc2O1)[C@@H]1CCc2cc(F)ccc2O1 | – | 23.5 µM (active) |
| CCCCOc1ccc(CC(=O)NO)cc1 | – | 14.8 µM (active) |
| CCOC(=O)[C@H](CCc1ccccc1)N[C@H]1CS[C@H](c2cccs2)CN(CC(=O)O)C1=O | – | 0.132 µM (active) |
| COc1ccc2cc3[n+](cc2c1OC)CCc1cc2c(cc1-3)OCO2 | – | 2.64 µM (active) |
| CCN(CC)CC#CCOC(=O)C(O)(c1ccccc1)C1CCCCC1 (stereo not given) | – | 4.69 µM (active) |
| CNNCc1ccc(C(=O)NC(C)C)cc1 | – | 2.35 µM (active) |
| CCOC(=O)[C@H](CCc1ccccc1)N[C@H]1CCc2ccccc2N(CC(=O)O)C1=O | – | 9.35 µM (active) |
| Nc1ccc(S(=O)(=O)Nc2ccccn2)cc1 | 144% (inactive) | – |
